Results from PubChem BioAssay (NCI).
The panel holds about 83,000 compounds, 20% with a hit somewhere; the sample as a whole holds those more often.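 A percent growth of 40 corresponds to 60% growth inhibition; 0 means no net growth; -100 means all cells died. Active threshold: below 10.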 Active and inactive are the calls of the source.

Key:
Assay in all cases: NCI-60 one-dose screen, 48 h (100 = growth as untreated, 0 = no growth, -100 = all killed)
Conditions in all cases: 10 µM unless noted
SK-MEL-2 melanoma = test system: SK-MEL-2 melanoma
EKVX NSCLC = test system: EKVX NSCLC
SN12C renal = test system: SN12C renal
UO-31 renal = test system: UO-31 renal
TK-10 renal = test system: TK-10 renal
ACHN renal = test system: ACHN renal
A498 renal = test system: A498 renal
CCRF-CEM leukemia = test system: CCRF-CEM leukemia
MOLT-4 leukemia = test system: MOLT-4 leukemia
SR leukemia = test system: SR leukemia
RPMI-8226 leukemia = test system: RPMI-8226 leukemia
OVCAR-8 ovarian = test system: OVCAR-8 ovarian
OVCAR-5 ovarian = test system: OVCAR-5 ovarian
OVCAR-4 ovarian = test system: OVCAR-4 ovarian
SK-OV-3 ovarian = test system: SK-OV-3 ovarian
IGROV1 ovarian = test system: IGROV1 ovarian
OVCAR-3 ovarian = test system: OVCAR-3 ovarian
HS 578T breast = test system: HS 578T breast
NCI/ADR-RES ovarian = test system: NCI/ADR-RES ovarian
T-47D breast = test system: T-47D breast

Measured: growth

c1ccc2c3c([nH]c2c1)C(c1ccc(C2NCCc4c2[nH]c2ccccc42)cc1)NCC3 (stereo not given)
active: SK-MEL-2 melanoma -13% | UO-31 renal -0.102% | ACHN renal -73.1% | CCRF-CEM leukemia -16.7% | MOLT-4 leukemia -62% | SR leukemia -51.5% | RPMI-8226 leukemia -40.3% | OVCAR-8 ovarian -41.4% | OVCAR-3 ovarian -65.3% | HS 578T breast -16.8% | T-47D breast -59%
inactive: EKVX NSCLC 20.6% | SN12C renal 41.6% | TK-10 renal 63.4% | A498 renal 116% | OVCAR-5 ovarian 77% | OVCAR-4 ovarian 23.5% | SK-OV-3 ovarian 49.1% | IGROV1 ovarian 25.8% | NCI/ADR-RES ovarian 63.1%

N#Cc1c(-c2ccc(F)cc2)nc(N/N=C/c2cccc(O)c2)nc1N1CCOCC1
inactive: SK-MEL-2 melanoma 85.9% | EKVX NSCLC 86.9% | SN12C renal 96.7% | UO-31 renal 45.3% | TK-10 renal 63.3% | ACHN renal 66.9% | A498 renal 78.7% | CCRF-CEM leukemia 56.4% | MOLT-4 leukemia 40% | RPMI-8226 leukemia 41.3% | OVCAR-8 ovarian 69.7% | OVCAR-5 ovarian 108% | OVCAR-4 ovarian 79.7% | SK-OV-3 ovarian 93.9% | IGROV1 ovarian 61.4% | OVCAR-3 ovarian 78.6% | HS 578T breast 84.4% | NCI/ADR-RES ovarian 72.8% | T-47D breast 89.2%
active: SR leukemia 2.93%

c1ccc2nc(N3CCOCC3)c(N3CCCCC3)nc2c1
inactive: SK-MEL-2 melanoma 95.2% | EKVX NSCLC 97.7% | SN12C renal 96.2% | UO-31 renal 77.2% | TK-10 renal 98.8% | ACHN renal 103% | A498 renal 78.3% | CCRF-CEM leukemia 93.6% | MOLT-4 leukemia 95.6% | SR leukemia 90.2% | RPMI-8226 leukemia 96.9% | OVCAR-8 ovarian 102% | OVCAR-5 ovarian 105% | OVCAR-4 ovarian 97.6% | SK-OV-3 ovarian 101% | IGROV1 ovarian 107% | OVCAR-3 ovarian 103% | HS 578T breast 96.9% | NCI/ADR-RES ovarian 100% | T-47D breast 75.9%

CCOC(=O)c1c(-c2ccc(O)cc2)c(C#N)c2c(C#N)c(N)nn2c1N
inactive: SK-MEL-2 melanoma 44.9% | EKVX NSCLC 71.6% | SN12C renal 81.7% | UO-31 renal 69.9% | TK-10 renal 82.8% | ACHN renal 88% | A498 renal 34.9% | CCRF-CEM leukemia 35.7% | MOLT-4 leukemia 23.7% | SR leukemia 22.3% | RPMI-8226 leukemia 38.7% | OVCAR-8 ovarian 70.8% | OVCAR-5 ovarian 89.3% | OVCAR-4 ovarian 81% | SK-OV-3 ovarian 75.5% | IGROV1 ovarian 52.3% | OVCAR-3 ovarian 66.3% | HS 578T breast 70.2% | NCI/ADR-RES ovarian 95.9% | T-47D breast 28.2%

CN(C)C(CNc1oc(-c2cccc3ccccc23)nc1C#N)c1ccco1 (stereo not given)
inactive: SK-MEL-2 melanoma 95.9% | EKVX NSCLC 85.1% | SN12C renal 103% | UO-31 renal 87.7% | TK-10 renal 109% | ACHN renal 90.6% | A498 renal 107% | CCRF-CEM leukemia 79.5% | MOLT-4 leukemia 70.5% | SR leukemia 69.5% | RPMI-8226 leukemia 87.8% | OVCAR-8 ovarian 96.4% | OVCAR-5 ovarian 94.6% | OVCAR-4 ovarian 83.2% | SK-OV-3 ovarian 104% | IGROV1 ovarian 95.7% | OVCAR-3 ovarian 96.2% | HS 578T breast 89.6% | NCI/ADR-RES ovarian 94.8% | T-47D breast 72%

C=C1C(=O)O[C@H]2[C@H]1CC/C(COC(=O)CCC(=O)OC/C1=C/CC[C@@]3(C)O[C@H]3[C@H]3OC(=O)C(=C)[C@@H]3CC1)=C\CC[C@@]1(C)O[C@@H]21
active: SN12C renal 5.32% | UO-31 renal 0.355% | ACHN renal -21.8% | CCRF-CEM leukemia -8.57% | MOLT-4 leukemia 1.24% | SR leukemia 0.484% | RPMI-8226 leukemia -0.781% | OVCAR-3 ovarian -11%
inactive: SK-MEL-2 melanoma 60.8% | EKVX NSCLC 44.5% | TK-10 renal 25% | A498 renal 114% | OVCAR-8 ovarian 32.8% | OVCAR-5 ovarian 94.6% | OVCAR-4 ovarian 47.3% | SK-OV-3 ovarian 84.9% | IGROV1 ovarian 11.5% | HS 578T breast 79.6% | NCI/ADR-RES ovarian 89.8% | T-47D breast 19.7%

CC(C)NS(=O)(=O)c1cccc(-c2ccc3c4c(n(CCCN(C)C)c(=O)c3c2)-c2ccccc2C4=O)c1
active: CCRF-CEM leukemia 1.51% | SR leukemia -27%
inactive: SK-MEL-2 melanoma 101% | EKVX NSCLC 105% | SN12C renal 97.2% | UO-31 renal 91% | TK-10 renal 114% | ACHN renal 82.4% | A498 renal 83.3% | MOLT-4 leukemia 68.2% | RPMI-8226 leukemia 80.9% | OVCAR-8 ovarian 76.4% | OVCAR-5 ovarian 117% | OVCAR-4 ovarian 101% | SK-OV-3 ovarian 104% | IGROV1 ovarian 90% | OVCAR-3 ovarian 110% | HS 578T breast 99.8% | NCI/ADR-RES ovarian 103% | T-47D breast 97.1%

COC(=O)c1ccc(NC(=O)CSc2nc(-c3ccc(F)cc3)nc3ccccc23)cc1
inactive: SK-MEL-2 melanoma 99.8% | EKVX NSCLC 91.4% | SN12C renal 79.3% | UO-31 renal 82.3% | TK-10 renal 113% | ACHN renal 97.4% | A498 renal 99.6% | CCRF-CEM leukemia 85.7% | MOLT-4 leukemia 89% | SR leukemia 78% | RPMI-8226 leukemia 44.9% | OVCAR-8 ovarian 82.2% | OVCAR-5 ovarian 107% | SK-OV-3 ovarian 90.9% | IGROV1 ovarian 90.9% | OVCAR-3 ovarian 16.8% | HS 578T breast 82.8% | NCI/ADR-RES ovarian 88% | T-47D breast 67.7%
active: OVCAR-4 ovarian -31.5%

Fc1ccc(N/N=C/c2ccc(-n3cccn3)cc2)cc1
inactive: SK-MEL-2 melanoma 103% | EKVX NSCLC 81.3% | SN12C renal 108% | UO-31 renal 80.4% | TK-10 renal 111% | ACHN renal 91.7% | A498 renal 119% | CCRF-CEM leukemia 89.5% | MOLT-4 leukemia 89% | SR leukemia 64.1% | RPMI-8226 leukemia 97.7% | OVCAR-8 ovarian 101% | OVCAR-5 ovarian 112% | OVCAR-4 ovarian 95.6% | SK-OV-3 ovarian 84.6% | IGROV1 ovarian 78.3% | OVCAR-3 ovarian 93.6% | HS 578T breast 108% | NCI/ADR-RES ovarian 87.6% | T-47D breast 86.1%

CSc1cccc(NC(=O)Nc2nc3c(C)cccc3s2)c1
inactive: SK-MEL-2 melanoma 98.5% | EKVX NSCLC 80.2% | SN12C renal 94.3% | UO-31 renal 84.4% | TK-10 renal 119% | ACHN renal 101% | A498 renal 106% | CCRF-CEM leukemia 106% | MOLT-4 leukemia 99.9% | SR leukemia 83.7% | RPMI-8226 leukemia 60.7% | OVCAR-8 ovarian 93.9% | OVCAR-5 ovarian 117% | OVCAR-4 ovarian 85% | SK-OV-3 ovarian 97.1% | IGROV1 ovarian 90.2% | OVCAR-3 ovarian 117% | HS 578T breast 87.7% | NCI/ADR-RES ovarian 91.5% | T-47D breast 95%

Cc1ccc(C2CC(c3ccc(Nc4nc(NCCO)nc(NCCO)n4)cc3)=NN2c2ccc(Cl)cc2)cc1 (stereo not given)
inactive: SK-MEL-2 melanoma 70.6% | EKVX NSCLC 65.7% | SN12C renal 82.4% | UO-31 renal 62.3% | TK-10 renal 82.6% | ACHN renal 52.2% | A498 renal 86.1% | CCRF-CEM leukemia 31.8% | MOLT-4 leukemia 32.3% | SR leukemia 26.2% | RPMI-8226 leukemia 47.5% | OVCAR-8 ovarian 66% | OVCAR-5 ovarian 99% | OVCAR-4 ovarian 63.9% | SK-OV-3 ovarian 98.6% | IGROV1 ovarian 82.6% | OVCAR-3 ovarian 45.7% | HS 578T breast 72.8% | NCI/ADR-RES ovarian 80.4% | T-47D breast 53.1%

O=C(Nc1nc(-c2ccccc2Cl)cs1)c1cc(-c2ccc(Br)cc2)nc2ccccc12
inactive: SK-MEL-2 melanoma 26.6% | EKVX NSCLC 35.6% | SN12C renal 69.9% | UO-31 renal 42% | TK-10 renal 49.4% | ACHN renal 49.7% | A498 renal 22.6% | CCRF-CEM leukemia 44.9% | MOLT-4 leukemia 37.2% | SR leukemia 53% | RPMI-8226 leukemia 29% | OVCAR-8 ovarian 43.1% | OVCAR-5 ovarian 70.6% | OVCAR-4 ovarian 46.6% | SK-OV-3 ovarian 31.8% | IGROV1 ovarian 61.4% | OVCAR-3 ovarian 47% | HS 578T breast 79.6% | NCI/ADR-RES ovarian 57.2%
active: T-47D breast 9.58%

Cc1ccc(C(=O)O)o1
inactive: SK-MEL-2 melanoma 96.1% | EKVX NSCLC 104% | SN12C renal 110% | UO-31 renal 95.4% | TK-10 renal 96.9% | ACHN renal 111% | A498 renal 108% | CCRF-CEM leukemia 115% | MOLT-4 leukemia 101% | SR leukemia 116% | RPMI-8226 leukemia 114% | OVCAR-8 ovarian 108% | OVCAR-5 ovarian 105% | OVCAR-4 ovarian 100% | SK-OV-3 ovarian 101% | IGROV1 ovarian 102% | OVCAR-3 ovarian 103% | HS 578T breast 118% | NCI/ADR-RES ovarian 101% | T-47D breast 102%

Cc1cnc(-c2ccc(-c3ccc(NC(=O)Nc4c(F)cc(F)cc4F)cc3F)c3c2C(=O)NC3)[nH]1
active: SN12C renal 3.34% | SR leukemia -3.54% | OVCAR-4 ovarian -16.5% | OVCAR-3 ovarian -34% | HS 578T breast -5.61%
inactive: SK-MEL-2 melanoma 58.1% | EKVX NSCLC 52% | UO-31 renal 50.3% | TK-10 renal 83.6% | ACHN renal 50.4% | A498 renal 22.4% | CCRF-CEM leukemia 23.9% | MOLT-4 leukemia 18.3% | RPMI-8226 leukemia 22.2% | OVCAR-8 ovarian 39% | OVCAR-5 ovarian 71% | SK-OV-3 ovarian 49.6% | IGROV1 ovarian 33% | NCI/ADR-RES ovarian 72.4% | T-47D breast 73.6%

CNC(=O)c1cc(Oc2ccc3c(c2)sc2nc(-c4ccc(NC(C)=O)cc4)cn23)ccn1
active: A498 renal -6.27%
inactive: SK-MEL-2 melanoma 45.2% | EKVX NSCLC 54.7% | SN12C renal 52% | UO-31 renal 43.9% | TK-10 renal 61.4% | ACHN renal 52% | CCRF-CEM leukemia 78.8% | MOLT-4 leukemia 72.7% | SR leukemia 25.7% | RPMI-8226 leukemia 60.3% | OVCAR-8 ovarian 73% | OVCAR-5 ovarian 90% | OVCAR-4 ovarian 83.5% | SK-OV-3 ovarian 34% | IGROV1 ovarian 69.2% | OVCAR-3 ovarian 75% | HS 578T breast 43.4% | NCI/ADR-RES ovarian 52.1% | T-47D breast 16.9%

N#Cc1nc(-c2ccccc2)oc1S(=O)(=O)NCC(c1ccc(Cl)cc1)N1CCCCC1 (stereo not given)
active: CCRF-CEM leukemia 1.94% | MOLT-4 leukemia 1.32% | RPMI-8226 leukemia 3.47%
inactive: SK-MEL-2 melanoma 72.2% | EKVX NSCLC 106% | SN12C renal 65.6% | UO-31 renal 65.5% | TK-10 renal 112% | ACHN renal 82.7% | A498 renal 102% | SR leukemia 12.2% | OVCAR-8 ovarian 71.3% | OVCAR-5 ovarian 102% | OVCAR-4 ovarian 99.3% | SK-OV-3 ovarian 113% | IGROV1 ovarian 44.2% | OVCAR-3 ovarian 61.9% | HS 578T breast 102% | NCI/ADR-RES ovarian 91.1% | T-47D breast 65.1%
